Where “and” joins values, the source holds several entries; their conditions need not be identical. Equal values may be shown once. In all, about 91,000 compounds went through this assay and about 130 (0.14%) were called active. About 3% were inconclusive and are not listed. Calls come from the whole dose curve; as a rule, active = well fitted inhibition curve with a large enough effect; inconclusive = small, poorly fitted or top-dose-only effect; inactive = flat fitted curve, though single readings scatter. The entries come from a sample that favours actives as a whole. A call without a number means that no potency is given here. Some compounds were tested as several samples or in several runs, with calls that do not always agree.
Each compound was assayed on Uracil-DNA glycosylase (assay: Primary qHTS assay for inhibitors of Activation Induced Cytidine Deaminase (AID): UDG Counterscreen signal). Details: FRET deamination/UDG coupled assay, UDG read, 4 h; series mostly up to 115 µM.
Excerpt: Assay Provider (PI) Patricia Gearhart Ph.D.
National Institute on Aging
National Institute of Health (NIH), Bethesda, MD
Assay Provider (PI) Rahul Kohli Ph.D.
Perelman School of Medicine
University of Pennsylvania, Philadelphia, PA
Activation-Induced Deaminase (AID) is a cytosine deaminase which converts cytosine into uracil within stretches of ssDNA. The presence of uracil in DNA initiates a cascade of mutagenic DNA repair to introduce point mutations and DNA double strand breaks. Specific targeting of AID to the immunoglobulin heavy chain loci (Igh) promotes mutagenesis in the antibody variable region for somatic hypermutation (SHM) or switch regions leading to class switch recombination (CSR). However, AID also plays a role in accumulating unnecessary mutations across the genome. Mis-targeting of AID results in the initiation of tumor development and leads to greater drug resistance among cancer cells when continually expressed. To identify an AID inhibitor, a small molecule library will be screened in collaboration with NCATS core facility at NIH. To confirm biological function, inhibitors will be examined in an in vitro murine B-cell activation assay and subsequent secondary validation screens. Top molecules will be further screened to identify inhibitory efficacy against a wild type primary splenocytes assay. Using these approaches, we hope to identify a small molecule with great efficacy and low toxicity for use as a molecular probe to further characterize AID's intricacies, or even as a therapeutic.
A FRET based analysis of cytosine deamination, was developed to identify potential inhibitors of AID catalytic activity. This screen has two signal output, Read 1 evaluates the AID inhibition response. The second readout (Read 2) evaluates UDG response and is uses as a counterscreen to exclude false positive inhibitors. Inhibition in AID and inactivity in the UDG signal is the desired outcome for this assay.
SEQUENCE No. (e.g., 1, 2, 3, etc.); […] (e.g., Cells, Incubation, Reagent, etc.); VALUE; DESCRIPTION
1a; Reagent; 3 uL; [4/3x] 1 uM AID/2.67 U/mL UDG
1b; Reagent; 3 uL; 2 U/mL UDG
1c; Reagent; 3 uL; 1 uM AID
2a; Compound; 46 nL; Follow-up plates (0.64 uM - 10 mM)
2b; Control; 46 nL; ATA ([…] - 10 mM)
3; Time; 10 min; incubation at room temperature
5; Time; 4 hr; incubation at room temperature
6; Reagent; 4 uL; [2x] 250 mM NaOH
7; Time; 15 sec; centrifuge at 1000 rpm
8; Time; 30 min; incubation at room temperature
9a; Detection; fluorescence (Read 1: AID); EnVision (PerkinElmer) plate reader, 540 excitation and 590 emission filters
9b; Detection; fluorescence (Read 2: UDG); EnVision (PerkinElmer) plate reader, 560 excitation and 665 emission filters
NOTES (numbers refer to sequence above)
1a; Reagents were dispensed in a medium-binding black solid-bottom Greiner plates (789176F) using a BioRptr liquid dispenser. Dispense 3 uL of [4/3x] 1 uM AID (provided by Kohli lab) and [4/3x] 2 U/mL UDG (NEB M0280L) into columns 1, 2, 5 to 48.
1b; Dispense 3 uL of [4/3x] 2 U/mL UDG into column 3.
1c; Dispense 3 uL of [4/3x] 1 uM AID into column 4.
2a; Compound (7-points [uM] (0.64; 3.2; 16; 80; 400; 2,000; 10,000; 20,000) double pin-transferred (Dip Factor = 2) using the Kalypsys (Wako USA) pintool equipped with a 1536 pinhead for a final concentration range of 7.32 nM - 114 uM.
2b; 10 mM Aurintricarboxylic Acid (Sigma A1895) (ATA, 8-point, n = 2, 1:2.5 dilution in column 2) double pin-transferred (Dip Factor = 2) using the Kalypsys (Wako USA) pintool equipped with a 1536 pinhead for a [final] range of 186 nM - 114 uM.
3; Room temperature incubation.
4; Dispense 1 uL of substrate mixture from the Kohli lab [4x] […] DJC20 and [4x] 250 nM DJC23 into columns 1 to 48 .
5; Room temperature incubation.
6; Dispense 4 uL of substrate mixture [2x] 250 mM NaOH into columns 1 to 48.
7; Centrifugation step to remove bubbles.
8; Room temperature incubation
9a; Fluorescence signal (column label AID) was read using the EnVision plate reader. […]
Note: nearly all actives have a fitted effect of over 65% in size.
Potency is the fitted concentration of half-maximal effect.

Compound	Potency
COc1ccc(COC(=O)C2CCN(S(=O)(=O)c3c(Cl)cccc3Cl)CC2)cc1F	inactive
C=CCNC(=O)NC(=O)CN(C)Cc1ccc(-c2ccc(Br)cc2)o1	inactive
COCCNC(=S)NNC(=O)Cc1ccc(OC)c(OC)c1	inactive
O=C(OCC(=O)c1cccs1)c1cccc(O)c1	inactive
CCN1CCC(CNC(=O)c2cc(C)nc3cc(F)ccc23)CC1	inactive
CCCNc1c(NC(=O)C(C)C)c(=O)oc2ccccc12	inactive
CCCCNC(=O)CCc1c[nH]c2ccccc12	inactive
O=C(CCc1c[nH]c2ccccc12)N1CC=C(c2ccccc2)CC1	inactive
O=C1/C(=C/c2cccc(Br)c2)CCc2ccccc21	inactive
CN(Cc1ccc(C(C)(C)C)cc1)C(=O)C1CCN(C(=O)/C=C/c2ccccc2)CC1	inactive
COCC(C)n1c(COc2ccccc2F)nnc1SCC(C)C (centres undefined)	inactive
O=C(Nc1ccc2nc(SCC(=O)N3CCCc4ccccc43)sc2c1)c1ccc(F)cc1	inactive
O=C(NCc1ccc2c(c1)OCO2)c1cccc(N2CCCN(Cc3ccc(F)cc3)C2=O)c1	inactive
CC(C)(C)c1nc2cc(NC(=O)c3ccc[nH]c3=O)ccc2o1	inactive
O=C(CSc1ncnc2ccccc12)Nc1ccc(Cl)c(C(F)(F)F)c1	inactive
Cc1[nH]c2ccccc2c1/C=N/c1sc2c(c1C#N)CCC(C)C2 (centres undefined)	inactive
CNC(=O)c1ccc2c(c1)CCCN2C(=O)c1ccc(Cl)cc1	inactive
COc1ccc(CN(Cc2cc(=O)oc3cc(C)c(C)cc23)C2CC2)cc1	inactive
CN(Cc1ccccc1)c1ncnc2onc(-c3ccc(F)cc3)c12	inactive
OC(COCc1ccccc1F)Cn1nnc(-c2cccnc2)n1 (centres undefined)	inactive
Clc1cccc(-n2ncc3c(NCCc4ccccc4)ncnc32)c1	inactive and 89.1 µM (active)
COC(=O)CNC(=O)/C(C)=C/c1ccccc1	inactive
CC(C)Cc1nc(NCc2ccncc2)c(C#N)c2c1CCCC2	inactive
CCC(C)Nc1oc(-c2ccc(COc3ccc(Cl)cc3)o2)nc1C#N (centres undefined)	inactive

Compound	Potency
CCCc1ccc(OC(=O)c2ccc3c(c2)-c2ccccc2C3=O)cc1	inactive
O=C(O)c1ccc(CSc2cccc(Cl)c2)cc1	inactive
Fc1ccc(/C=N/N=C/c2ccc(F)cc2F)c(F)c1	inactive
COc1cc(Br)cc2cc(-c3nc(-c4nonc4N)no3)c(=O)oc12	inactive
N#Cc1ccccc1-n1ccnc1	inactive
CCCn1nc(C(=O)OCC(N)=O)c2ccccc2c1=O	inactive
CC(=O)Nc1ccc(NC(=O)Nc2ccccc2Cl)cc1	inactive
Cc1cnc(NC(=O)c2nc(C)n(-c3ccc(Cl)cc3)n2)s1	inactive
COc1cccc(NC(=O)C2(C#N)CCCC2)c1	inactive
CCOc1ccc(-c2csc(-c3ccc(Cl)cc3)n2)cc1	inactive
COc1ccc(NC(NC(=O)C(C)C)C(Cl)(Cl)Cl)cc1 (centres undefined)	inactive
COCCn1c(C)cc(C(=O)C(=O)Nc2nnc(COc3cc(C)ccc3C)s2)c1C	inactive
O=C(NCc1cccc(OC(F)F)c1)c1ccccc1-n1cnnn1	inactive
O=C(CCc1ncc(-c2ccc(F)cc2)o1)NCc1ccc(OC(F)F)cc1	inactive
CC(=O)c1ccc2[nH]c(C(=O)O)cc2c1	inactive
CCOC(=O)c1noc2nc(C)nc(Nc3ccc(CC)cc3)c12	inactive
CNC(=S)NNC(=O)c1cccc(C)c1	inactive
Cc1csc(SCCCOc2ccc(C#N)cc2)n1	inactive
CCC(CC)C(=O)Nc1cccc(F)c1	inactive
NS(=O)(=O)c1ccc(CCNc2ncnc3c2cnn3-c2ccccc2Cl)cc1	inactive
C/C(=N/Nc1ccnc2cc(Cl)ccc12)c1cccc(N)c1	inactive
CCN(CC)S(=O)(=O)c1cc(NC(=O)c2n[nH]c3ccccc23)ccc1C	inactive
N#Cc1cccnc1NCCC12CC3CC(CC(C3)C1)C2	inactive
CSc1ccc(Cl)c(C(=O)Nc2ccc(F)c(F)c2)c1	inactive

Compound	Potency
CC(c1nc(C(C)(C)C)no1)N(C)Cc1ccc2c(c1)OCO2 (centres undefined)	inactive
N#Cc1ccc(CNc2cc(Cl)ccc2Cl)cc1	inactive
Cc1ccc(C(=O)NC(C)C)c(Cl)c1	inactive
CCCC/C=N/NC(=O)CCCCCCCCCCC	inactive
CCCC(=O)Nc1ccccc1N1CCN(Cc2nc3ccccc3n2C)CC1	inactive
O=C(CCc1ccncc1)Nc1ccccc1	inactive
Cc1ccc(-n2c(SCC(=O)Nc3cccc(F)c3)nc3c(=O)[nH]cnc32)cc1	inactive
CC(=O)N(Cc1ccc2[nH]ccc2c1)C1CC1	inactive
Cc1cc(C)c2c(c1)/C(=N/Nc1nc3ccccc3[nH]1)CCC2	inactive
CC(C)(C)C(=O)NCCCC(=O)NCc1cccnc1	inactive
Cc1ccc(CNC(=O)c2ccc(=O)[nH]c2)s1	inactive
CC(C)(C(=O)Nc1ccc(F)c(NC(=O)C2CC2)c1)c1ccccc1	inactive
COc1ccc(NC(=O)COc2ccc(F)cc2)c2cccnc12	inactive
COc1ccc(C(=O)/C(C#N)=C\c2ccccc2OC(F)F)cc1	inactive
COc1ccc(-c2nc3ccccc3o2)cc1NC(=O)c1ccc(Cl)cc1	inactive
COc1cc(CNC(=O)C(C)Oc2ccccc2)ccn1 (centres undefined)	inactive
CNc1c(NC(=O)Nc2ccccc2F)c(=O)oc2ccccc12	inactive
CCCCCn1nc(C(=O)Nc2nccs2)c2ccccc2c1=O	inactive
O=S(=O)(CCN1CCN(c2cnccn2)CC1)c1ccccc1	inactive
Cc1cc(C(=O)O)cc(S(=O)(=O)Nc2ccc(Cl)c3cccnc23)c1C	inactive
Fc1cccc(CSc2nnc(-c3ccccc3F)n2C2CC2)c1	inactive
COCC(=O)N(Cc1cccs1)C1CC1	inactive
CCc1ccc(N(CC)C(=O)CCn2cnc3onc(-c4ccc(F)cc4)c3c2=O)cc1	89.1 µM (active)
COc1cc(/C=N/O)ccc1O	inactive

Compound	Potency
COc1ccc(NS(=O)(=O)c2cc3c4c(c2)CC(=O)N4CCC3)cc1Cl	89.1 µM (active)
O=C(CCn1ccc2ccccc21)N1CCN(S(=O)(=O)c2ccccc2)CC1	inactive
CCCCCCCc1ccc(-c2ccc(OC)cc2)nc1	inactive
O=C(COC(=O)c1cnc2ccccc2n1)NC12CC3CC(CC(C3)C1)C2	inactive
COc1ccc(CNC(=S)NCC(C)N2CCCCC2C)cc1 (centres undefined)	inactive
Cc1cccc(N(CCC(N)=O)C(=O)c2ccc(C#N)cc2)c1	inactive
O=C(CCC1CCCCC1)Nc1cccc(F)c1	inactive
O=C(c1ccc2c(c1)N(Cc1ccccc1)C(=O)c1ccccc1S2=O)N1CCC2(CC1)OCCO2 (centres undefined)	inactive
CC(C)CNC(=O)CSc1nnc(COc2ccccc2Cl)o1	inactive
O=C(CCC1CCCC1)NCCc1cccnc1	inactive
CCc1nn2c(=O)cc(CN3CCCCC3C)nc2s1 (centres undefined)	inactive
C/C=C/Cn1c(=O)c2c(nc(-n3nc(C)cc3C)n2CC)n(C)c1=O	inactive
CC(C)(C)C(=O)NCC(=O)O	inactive
Cc1c(-c2ccccc2)[o+]c2ccccc2c1C#Cc1ccccc1	inactive
Cc1ccc(C)c(S(=O)(=O)N2CCN(C(=O)CCc3ncc(-c4ccc(F)cc4F)o3)CC2)c1	inactive
O=C(COC(=O)Cc1n[nH]c(=O)c2ccccc12)NCC1CCCO1 (centres undefined)	inactive
CCc1ccccc1N(C)C(=O)C1CCCN(c2ncnc3onc(-c4ccc(F)cc4)c23)C1 (centres undefined)	inactive
CC(C)(C)c1ccccc1OCC(=O)Nc1cccc(C#N)c1	inactive
CC(Oc1ccc(/C=C(/C#N)c2nc3ccccc3[nH]2)cc1)C(=O)O (centres undefined)	inactive
Cn1nc(C(=O)Nc2ccc(C(F)(F)F)cc2)c2ccccc2c1=O	inactive
Cc1ccc(-n2ncc3c(NCCCn4ccnc4)ncnc32)cc1Cl	inactive
O=C(CCc1cccs1)NCC1CC1	inactive
Cc1ccccc1OCc1ccc(-c2nc(C#N)c(N3CCCCC3)o2)o1	inactive
CC(=O)NCc1ccc(C(=O)COc2ccc(C(C)=O)cc2)cc1	inactive

Compound	Potency
COc1ccc(N(CC(=O)N2CCN(C)CC2)S(=O)(=O)c2ccccc2)cc1Cl	inactive
COc1ccc(C(=O)Oc2ccc(Cl)cc2C)c(OC)c1	inactive
O=C(O)c1ccc(Nc2nc(-c3ccc4ccccc4c3)cs2)cc1O	inactive
CC1CCN(C(=O)CSc2nnc(-c3ccco3)n2N)CC1	inactive
Nc1ccc(C(=O)O)cn1	inactive
CN(C)c1ccc(NC(=O)CCC2CCCC2)cc1	inactive
FC(F)(F)c1cccc(Oc2ncnc3sc(-c4ccccc4)cc23)c1	inactive
COc1ccccc1Oc1c(C)oc2cc(OC(=O)c3ccc4c(c3)OCO4)ccc2c1=O	inactive
Ic1nc[nH]c1I	inactive
COCCNC(=O)CS(=O)Cc1nc(-c2ccc(C)cc2)oc1C (centres undefined)	inactive
CCN(CC)C(=O)CNC(=O)c1cc2ccccc2c(OC)n1	inactive
CC(C)c1cccc(C(C)C)c1-n1ccnc1	inactive
O=S(=O)(Cc1nnnn1-c1ccccc1)c1ccccc1	inactive
Cc1cc(=O)oc2c(C)c(OC(C)C(=O)NCCc3ccc(S(N)(=O)=O)cc3)ccc12 (centres undefined)	inactive
Cc1ccc(NC(=O)c2ccc(Cl)cc2N2CCCC2=O)cc1	inactive
CNC(=O)C1CCN(Cc2csc(-c3ccc(C(F)(F)F)cc3)n2)CC1	inactive
Cc1cc2nc(-c3ccccc3)c(-c3ccccc3)nc2cc1C	inactive
CNCCC(F)(F)F	inactive
O=C(NCc1coc(-c2cccs2)n1)c1cccc(C(F)(F)F)c1	inactive
O=C(C1=COCCO1)N1CCN(c2ccccc2)CC1	inactive
Cn1nc(C(=O)OCC(=O)N(Cc2ccccc2)C(C)(C)C)c2ccccc2c1=O	inactive
N#Cc1cccc(C(=O)NC(c2ccccc2)c2cccs2)c1 (centres undefined)	inactive
Cc1scc(C(=O)NCCC2=CCCCC2)c1C	inactive
